From PubChem BioAssay
uPA surface inh – qHTS for Inhibitors of Cell Surface uPA Generation; 330,000 compounds, 0.31% hits; cell surface uPA generation assay, qHTS; Potency, µM (titrated, usually from 38.3 µM), most hits filed as inhibitors; AID 540303, 2011; active = well fitted inhibition curve with a large enough effect; inconclusive = small, poorly fitted or top-dose-only effect; inactive = no such curve, though single readings can be large or run the other way; tested in mouse RAW 264.7 cells; note: nearly all actives have a fitted effect of over 55% in size
HepG2 tox – qHTS for Inhibitors of TGF-b: Cytotox Counterscreen; HepG2 CAGA-GFP viability, ATP luminescence, 18 h; Potency, µM (series often up to 46.1 µM), most hits filed as cytotoxic; 410,000 compounds, 0.76% hits; AID 588856, 2011
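CellTiter-Glo luminescence gave cytotoxicity after 18 hours at 37 degrees C. The cells were HepG2 CAGA-GFP in 1% FBS DMEM, stimulated with 500 pg/mL TGF-beta after compound addition. %Activity was normalised to no-cell wells (complete cell-killing) and DMSO (no toxicity), and curves were fitted and classified.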
ATXN2 expr inh – Primary qHTS for Inhibitors of ATXN expression; 360,000 compounds, 0.72% hits; Potency, µM (doses to about 57 µM), most hits filed as inhibitors; HEK-293 ATXN2-luciferase reporter, luminescence, 24 h; note: nearly all actives have a fitted effect of over 55% in size
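ATXN2-luciferase reporter cells (luciferase flanked by upstream and downstream ATXN2 gene portions) were treated 24 h at 37 °C with compounds at up to 57 uM. SteadyGlo luminescence gave expression; GF-AFC fluorescence gave viability.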
TGFb SMAD3 inh – qHTS for Inhibitors of TGF-b. AID 588855, 2011. HepG2 CAGA-GFP TGF-b/SMAD3 reporter, GFP fluorescence, 18 h; TGF-beta stimulated, 500 pg/mL final. 410,000 compounds, 1.2% hits. Potency, µM (doses to about 46.1 µM), hits mostly inhibitors; note: nearly all actives have a fitted effect of over 65% in size
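Read-out: total well GFP (ex488/em500-530) summed from mean per-cell fluorescence. Cells: HEPG2 CAGA-GFP, 1% FBS DMEM, 18 h at 37 degrees C with 500 pg/mL final TGF-beta. Unstimulated wells served as the full-inhibition control; stimulated DMSO wells = 0%.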
ATXN viability – Viability Counterscreen for Primary qHTS for Inhibitors of ATXN expression; S2 cells (HEK-293 line with an ATXN2-luciferase reporter) viability, CellTiter-Fluor protease fluorescence, 24 h; 400,000 compounds, 0.49% hits; Potency, µM (top dose mostly 56.7 µM), hits mostly cytotoxic; AID 651635, 2014; note: nearly all actives have a fitted effect of over 40% in size
Giardia kill – Small Molecules that selectively kill Giardia lamblia: qHTS; AID 540267, 2011; activity change, % at 7.66 µM, hits read low; 340,000 compounds, 0.15% hits; Giardia lamblia trophozoite viability; in the data active = activity change below about -80%; inconclusive = between about -30% and that limit;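 note: parasites exposed to compound for two days anaerobically before the ATP read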
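Killing of trophozoites was scored by loss of ATP luminescence after a 48 hrs anaerobic exposure to compounds at 37 deg C, using 100 cells per well.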
Numbers stand for hits. Sampled rows, rich in hits. Any-hit rate of the full collection: about 2.6%. Unless noted, calls come from the whole dose curve; as a rule, active = well fitted curve in the direction sought with a large enough effect; inconclusive = small, poorly fitted or top-dose-only effect, or another doubt; inactive = no such curve, though single readings can be large; an effect the other way counts as inactive or inconclusive.

Results for CCC(=O)Nc1ccc(-c2ccc(N3CCC(C)CC3)nn2)cc1 ?
uPA surface inh: inconclusive; HepG2 tox: inactive; ATXN2 expr inh: inactive; TGFb SMAD3 inh: inactive; ATXN viability: inactive; Giardia kill: inactive

How did Cc1cc(-c2ccnc(-n3ncc(C(=O)NCC4CCCN(C)C4)c3C3CC3)n2)c(C)s1 (stereo not drawn) do in these assays?
ATXN viability: inactive

How did O=C(NC(c1ccccc1)c1ccc2ccccc2n1)C1CCN(Cc2ccc(Oc3ccccc3)cc2)CC1 (stereo not drawn) do in these assays?
HepG2 tox: inactive; ATXN2 expr inh: inactive; TGFb SMAD3 inh: inconclusive; ATXN viability: inconclusive

What do the screens show for `Cc1ccc(C#CC[N+]2(CC#Cc3ccc(C)cc3)CCCCC2)cc1`?
uPA surface inh: 7.08µM; HepG2 tox: inactive; ATXN2 expr inh: inconclusive; TGFb SMAD3 inh: 20µM; ATXN viability: inconclusive; Giardia kill: inactive

How did CC1C/C(=C\c2cccnc2)C(=O)/C(=C/c2cccnc2)C1 (stereo not drawn) do in these assays?
uPA surface inh: inactive; HepG2 tox: 15.8µM; ATXN2 expr inh: inconclusive; TGFb SMAD3 inh: inconclusive; Giardia kill: inconclusive

How did CCc1ccc2c(c1)/C(=C/C(=O)c1cccs1)C(=O)N2 do in these assays?
uPA surface inh: inactive; HepG2 tox: 11.2µM; ATXN2 expr inh: inconclusive; TGFb SMAD3 inh: inconclusive; Giardia kill: inactive

Results for COc1ccc(-c2nc3ccc(C)cn3c2Nc2ccc3c(c2)OCO3)cc1 ?
HepG2 tox: inactive; ATXN2 expr inh: inactive; TGFb SMAD3 inh: inactive; ATXN viability: inactive

How did O=C(OCc1ccccc1)N1CCN(/[N+]([O-])=N/Oc2ccc([N+](=O)[O-])cc2[N+](=O)[O-])CC1 do in these assays?
HepG2 tox: inactive; TGFb SMAD3 inh: inconclusive

How did COC(=O)c1ccc2c(c1)C(C)(C)C(/C=C/c1ccc(O)cc1)=[N+]2C do in these assays?
HepG2 tox: 3.5µM; ATXN2 expr inh: 3.2µM; TGFb SMAD3 inh: 4µM; ATXN viability: 7.9µM; Giardia kill: inactive

How did O=[N+]([O-])c1ccc(/C=[N+](\[O-])[C@@H]2CCCC[C@@H]2/[N+]([O-])=C/c2ccc([N+](=O)[O-])o2)o1 do in these assays?
uPA surface inh: inactive; HepG2 tox: inactive; ATXN2 expr inh: inconclusive; TGFb SMAD3 inh: 7.08µM; Giardia kill: -82.2

What do the screens show for `Cc1ccc(C(=O)Nc2cccc(NC(=O)c3ccc(C)cc3)n2)cc1`?
uPA surface inh: inactive; HepG2 tox: inactive; ATXN2 expr inh: inactive; TGFb SMAD3 inh: inactive; ATXN viability: inactive; Giardia kill: inactive

What do the screens show for `O=C(COc1ccc2ccccc2c1CN1CCOCC1)N1CCc2ccccc21`?
uPA surface inh: inactive; HepG2 tox: 13µM; ATXN2 expr inh: inactive; TGFb SMAD3 inh: inconclusive; ATXN viability: inactive; Giardia kill: inactive

Results for O=C(c1ccc(-c2nc3ccccc3s2)s1)N1CCOCC1 ?
uPA surface inh: inconclusive; HepG2 tox: inactive; ATXN2 expr inh: inconclusive; TGFb SMAD3 inh: inactive; ATXN viability: inactive; Giardia kill: -84

Results for COc1ccc(CN2CCC3(CCC(CNC(=O)c4ccco4)O3)CC2)c(OC)c1C (stereo not drawn) ?
ATXN viability: inactive

Results for O=C(c1ccccc1F)N1CCC(N2CCCCCC2)CC1 ?
uPA surface inh: inactive; HepG2 tox: inactive; ATXN2 expr inh: inactive; TGFb SMAD3 inh: inactive; ATXN viability: inactive; Giardia kill: inactive

Results for CCC1CN(CC(=O)NC(C)c2cn(C)nc2C)Cc2cc(OC)ccc2O1 (stereo not drawn) ?
ATXN viability: inactive

Results for CC1CCN(C2CCN(C(=O)c3ccccc3F)CC2)CC1 ?
uPA surface inh: inactive; HepG2 tox: 11.2µM; ATXN2 expr inh: inactive; TGFb SMAD3 inh: inactive; ATXN viability: inactive; Giardia kill: inactive

What do the screens show for `COc1ccc(N2CCN(C(=O)COC(=O)CCOc3ccc(C)cc3)CC2)cc1`?
uPA surface inh: inactive; HepG2 tox: inactive; ATXN2 expr inh: inactive; TGFb SMAD3 inh: inactive; ATXN viability: inactive; Giardia kill: inactive

How did CC(C)(C)n1ncc2c(=O)n(Cc3cccc(C(F)(F)F)c3)cnc21 do in these assays?
HepG2 tox: inactive; TGFb SMAD3 inh: inconclusive

How did COc1cc(/C=C/C(=O)OCC(=O)N2c3ccccc3CC2C)cc(OC)c1OC (stereo not drawn) do in these assays?
uPA surface inh: 10µM; HepG2 tox: inactive; TGFb SMAD3 inh: inactive; ATXN viability: inactive; Giardia kill: inactive

Results for COc1ccc(NC(=O)c2ccc([N+](=O)[O-])o2)cc1 ?
uPA surface inh: inactive; HepG2 tox: inactive; ATXN2 expr inh: inactive; TGFb SMAD3 inh: 11µM; ATXN viability: inactive; Giardia kill: -95

How did CCOC(=O)C1=C(COC(=O)c2ccc([N+](=O)[O-])s2)NC(=O)NC1C (stereo not drawn) do in these assays?
uPA surface inh: inconclusive; HepG2 tox: inactive; TGFb SMAD3 inh: 11.2µM; ATXN viability: inconclusive; Giardia kill: inconclusive

What do the screens show for `CS(=O)(=O)c1nc(-c2ccc(F)cc2)cc(C(F)(F)F)n1`?
uPA surface inh: inactive; HepG2 tox: 11µM; ATXN2 expr inh: inconclusive; TGFb SMAD3 inh: inconclusive; ATXN viability: inconclusive; Giardia kill: inactive

What do the screens show for `O=C(NCCCN1CCOCC1)c1ccc2c(c1)N(Cc1cccc(Cl)c1)C(=O)c1ccccc1S2`?
HepG2 tox: 11µM; TGFb SMAD3 inh: inconclusive

How did CCc1cccc(C)c1Nc1c(-c2cccc(O)c2)nc2cnccn12 do in these assays?
HepG2 tox: inactive; ATXN2 expr inh: inactive; TGFb SMAD3 inh: 11µM; ATXN viability: inactive

How did Cc1ccccc1N=Nc1ccc(O)c2ncccc12 do in these assays?
uPA surface inh: inactive; HepG2 tox: inactive; ATXN2 expr inh: inconclusive; TGFb SMAD3 inh: inactive; ATXN viability: inactive; Giardia kill: inactive

How did CCOc1cc(/C=N/N=C/c2ccc(O)c(OCC)c2)ccc1O do in these assays?
uPA surface inh: inactive; HepG2 tox: inactive; ATXN2 expr inh: inactive; TGFb SMAD3 inh: inactive; ATXN viability: inactive; Giardia kill: inactive

Results for FC(F)(F)c1cc(CCN2CCNC[C@@H]2c2ccccc2)cc(C(F)(F)F)c1 ?
uPA surface inh: inactive; HepG2 tox: inactive; ATXN2 expr inh: inconclusive; TGFb SMAD3 inh: inconclusive; ATXN viability: 35µM; Giardia kill: inactive

How did O=C(NCCCN1CCN(c2cccc(Cl)c2)CC1)c1cnn(-c2ccc(F)cc2)c1-n1cccc1 do in these assays?
HepG2 tox: 10µM; ATXN2 expr inh: 35.5µM; TGFb SMAD3 inh: inconclusive; ATXN viability: inconclusive

Results for Cc1ccc(Nc2nc(-c3ccccc3)nc3ccccc23)cc1 ?
HepG2 tox: inactive; ATXN2 expr inh: inconclusive; TGFb SMAD3 inh: inconclusive; ATXN viability: inconclusive

How did Cc1c(O[C@@H]2O[C@H](CO)[C@@H](O)[C@H](O)[C@H]2O)c(CO)c(O[C@@H]2O[C@H](CO)[C@@H](O)[C@H](O)[C@H]2O)c2c1O[C@@H](c1ccccc1)C[C@@H]2O do in these assays?
uPA surface inh: inactive; HepG2 tox: inactive; ATXN2 expr inh: inactive; TGFb SMAD3 inh: inactive; ATXN viability: inactive; Giardia kill: inactive
